In experiment [1] the target is Tyrosine-protein kinase Fer (Homo sapiens) (UniProt P16591). The following applies: at 1 µM.
Experiment [2] concerns the target Tyrosine-protein kinase Fes/Fps (Homo sapiens) (UniProt P07332). The following applies: at 0.1 µM.
Experiment [3] has the same target. The settings on record: at 1 µM.
Experiment [4] concerns the target Fibroblast growth factor receptor 1 (Homo sapiens) (UniProt P11362). The following applies: at 0.1 µM.
For experiment [5] the target is unchanged. The following applies: at 1 µM.
The target in experiment [6] is Fibroblast growth factor receptor 2 (Homo sapiens) (UniProt P21802). The following applies: at 0.1 µM.
Fibroblast growth factor receptor 2 (Homo sapiens), sequence (P21802 22-821 limits assumed): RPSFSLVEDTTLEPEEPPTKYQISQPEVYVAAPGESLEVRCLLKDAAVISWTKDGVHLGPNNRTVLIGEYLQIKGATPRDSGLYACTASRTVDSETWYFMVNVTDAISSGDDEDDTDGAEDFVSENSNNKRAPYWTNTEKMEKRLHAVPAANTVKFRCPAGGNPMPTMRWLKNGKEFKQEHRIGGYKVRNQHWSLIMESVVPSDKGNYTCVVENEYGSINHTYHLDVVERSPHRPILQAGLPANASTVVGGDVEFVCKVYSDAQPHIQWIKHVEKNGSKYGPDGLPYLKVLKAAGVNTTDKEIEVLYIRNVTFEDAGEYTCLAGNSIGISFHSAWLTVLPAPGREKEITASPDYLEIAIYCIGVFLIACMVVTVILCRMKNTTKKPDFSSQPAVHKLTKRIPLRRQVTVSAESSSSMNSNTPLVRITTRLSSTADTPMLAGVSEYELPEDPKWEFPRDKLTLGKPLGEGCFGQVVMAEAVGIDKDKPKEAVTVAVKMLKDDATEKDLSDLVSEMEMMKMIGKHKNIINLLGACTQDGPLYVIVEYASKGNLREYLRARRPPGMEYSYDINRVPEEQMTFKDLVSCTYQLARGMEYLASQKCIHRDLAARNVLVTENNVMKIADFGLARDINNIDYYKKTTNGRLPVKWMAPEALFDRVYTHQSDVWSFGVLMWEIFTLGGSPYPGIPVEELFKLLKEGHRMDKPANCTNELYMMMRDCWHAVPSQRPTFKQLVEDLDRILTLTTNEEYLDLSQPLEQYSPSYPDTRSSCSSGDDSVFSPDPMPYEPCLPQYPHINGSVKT
The target is the same in experiment [7]. The following applies: at 1 µM.
Experiment [8] addresses Fibroblast growth factor receptor 3 (Homo sapiens) (UniProt P22607). The following applies: at 0.1 µM.
Experiment [9] has the same target. The following applies: at 1 µM.
The target in experiment [10] is Fibroblast growth factor receptor 4 (Homo sapiens) (UniProt P22455). The settings on record: at 0.1 µM.
Experiment [11] has the same target. The following applies: at 1 µM.
Experiment [12] concerns the target Tyrosine-protein kinase Fgr (Homo sapiens) (UniProt P09769). The following applies: at 0.1 µM.
The target is the same in experiment [13]. The settings on record: at 1 µM.
In experiment [14] the target is Vascular endothelial growth factor receptor 1 (Homo sapiens) (UniProt P17948). The following applies: at 0.1 µM.
The target is the same in experiment [15]. The settings on record: at 1 µM.
Experiment [16] has as its target Receptor-type tyrosine-protein kinase FLT3 (Homo sapiens) (UniProt P36888). The settings on record: at 0.1 µM.
The target is the same in experiment [17]. The settings on record: at 1 µM.
For experiment [18], the system named is T1, Receptor-type tyrosine-protein kinase FLT3 (Homo sapiens), P36888 [D835Y].
T1 sequence (whole entry): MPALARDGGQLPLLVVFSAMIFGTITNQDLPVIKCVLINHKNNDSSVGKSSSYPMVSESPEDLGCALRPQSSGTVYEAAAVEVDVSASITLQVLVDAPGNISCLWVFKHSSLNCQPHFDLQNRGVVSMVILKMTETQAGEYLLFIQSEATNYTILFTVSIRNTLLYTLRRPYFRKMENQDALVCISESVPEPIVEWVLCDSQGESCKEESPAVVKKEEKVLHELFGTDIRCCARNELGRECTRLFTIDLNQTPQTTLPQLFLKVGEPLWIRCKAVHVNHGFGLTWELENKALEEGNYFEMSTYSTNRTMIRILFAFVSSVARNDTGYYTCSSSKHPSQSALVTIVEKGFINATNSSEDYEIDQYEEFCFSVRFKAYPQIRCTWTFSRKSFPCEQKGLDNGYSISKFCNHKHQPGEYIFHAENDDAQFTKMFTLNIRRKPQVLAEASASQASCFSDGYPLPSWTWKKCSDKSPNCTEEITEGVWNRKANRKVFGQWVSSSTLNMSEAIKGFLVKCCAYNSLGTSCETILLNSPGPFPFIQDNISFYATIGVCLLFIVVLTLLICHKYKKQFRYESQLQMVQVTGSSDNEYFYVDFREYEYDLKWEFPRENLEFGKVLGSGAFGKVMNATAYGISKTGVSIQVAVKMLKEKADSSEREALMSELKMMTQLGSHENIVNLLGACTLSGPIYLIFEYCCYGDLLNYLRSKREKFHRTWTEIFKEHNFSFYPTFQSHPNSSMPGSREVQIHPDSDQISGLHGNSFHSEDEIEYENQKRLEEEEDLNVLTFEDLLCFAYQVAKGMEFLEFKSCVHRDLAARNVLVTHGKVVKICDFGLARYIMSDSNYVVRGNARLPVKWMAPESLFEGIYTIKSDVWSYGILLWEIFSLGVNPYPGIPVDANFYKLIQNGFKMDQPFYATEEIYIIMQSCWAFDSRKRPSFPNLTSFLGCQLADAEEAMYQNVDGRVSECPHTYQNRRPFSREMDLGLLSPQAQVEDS
The following applies: at 0.1 µM.

Experiment [19] has as its target Non-receptor tyrosine-protein kinase TYK2 (Homo sapiens) (UniProt P29597). The following applies: at 1 µM.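 Further: values are mean percent inhibition of TYK2 kinase.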
The target of experiment [20] is T2, Tyrosine-protein kinase receptor TYRO3 (Homo sapiens) (UniProt Q06418).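 Further: reported percentages are averaged inhibition values of TYRO3 kinase activity.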
T2 sequence (whole entry): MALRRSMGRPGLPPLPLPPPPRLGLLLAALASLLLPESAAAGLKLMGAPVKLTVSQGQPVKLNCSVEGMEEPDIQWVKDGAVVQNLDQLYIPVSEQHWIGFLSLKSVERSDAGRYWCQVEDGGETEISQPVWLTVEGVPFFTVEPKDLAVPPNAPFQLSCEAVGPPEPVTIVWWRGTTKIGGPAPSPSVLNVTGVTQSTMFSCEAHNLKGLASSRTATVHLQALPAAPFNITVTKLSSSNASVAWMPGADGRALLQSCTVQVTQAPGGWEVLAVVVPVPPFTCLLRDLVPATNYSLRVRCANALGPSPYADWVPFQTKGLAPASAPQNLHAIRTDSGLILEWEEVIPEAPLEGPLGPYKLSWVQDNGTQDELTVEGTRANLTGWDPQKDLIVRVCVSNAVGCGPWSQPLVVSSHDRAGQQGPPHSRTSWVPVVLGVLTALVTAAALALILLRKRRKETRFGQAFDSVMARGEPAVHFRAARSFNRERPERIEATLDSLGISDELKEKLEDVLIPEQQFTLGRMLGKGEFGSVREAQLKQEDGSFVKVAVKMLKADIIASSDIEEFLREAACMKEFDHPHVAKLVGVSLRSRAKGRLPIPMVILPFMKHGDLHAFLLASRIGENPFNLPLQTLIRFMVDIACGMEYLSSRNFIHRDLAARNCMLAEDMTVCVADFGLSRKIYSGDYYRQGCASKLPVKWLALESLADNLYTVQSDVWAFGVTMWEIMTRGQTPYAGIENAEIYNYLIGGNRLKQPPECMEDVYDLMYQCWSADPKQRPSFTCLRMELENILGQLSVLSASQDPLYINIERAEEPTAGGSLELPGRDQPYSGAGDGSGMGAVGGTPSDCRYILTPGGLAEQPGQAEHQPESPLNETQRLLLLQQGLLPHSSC
The following applies: at 0.1 µM.

Tyrosine-protein kinase Fes/Fps (Homo sapiens), sequence (P07332 whole entry): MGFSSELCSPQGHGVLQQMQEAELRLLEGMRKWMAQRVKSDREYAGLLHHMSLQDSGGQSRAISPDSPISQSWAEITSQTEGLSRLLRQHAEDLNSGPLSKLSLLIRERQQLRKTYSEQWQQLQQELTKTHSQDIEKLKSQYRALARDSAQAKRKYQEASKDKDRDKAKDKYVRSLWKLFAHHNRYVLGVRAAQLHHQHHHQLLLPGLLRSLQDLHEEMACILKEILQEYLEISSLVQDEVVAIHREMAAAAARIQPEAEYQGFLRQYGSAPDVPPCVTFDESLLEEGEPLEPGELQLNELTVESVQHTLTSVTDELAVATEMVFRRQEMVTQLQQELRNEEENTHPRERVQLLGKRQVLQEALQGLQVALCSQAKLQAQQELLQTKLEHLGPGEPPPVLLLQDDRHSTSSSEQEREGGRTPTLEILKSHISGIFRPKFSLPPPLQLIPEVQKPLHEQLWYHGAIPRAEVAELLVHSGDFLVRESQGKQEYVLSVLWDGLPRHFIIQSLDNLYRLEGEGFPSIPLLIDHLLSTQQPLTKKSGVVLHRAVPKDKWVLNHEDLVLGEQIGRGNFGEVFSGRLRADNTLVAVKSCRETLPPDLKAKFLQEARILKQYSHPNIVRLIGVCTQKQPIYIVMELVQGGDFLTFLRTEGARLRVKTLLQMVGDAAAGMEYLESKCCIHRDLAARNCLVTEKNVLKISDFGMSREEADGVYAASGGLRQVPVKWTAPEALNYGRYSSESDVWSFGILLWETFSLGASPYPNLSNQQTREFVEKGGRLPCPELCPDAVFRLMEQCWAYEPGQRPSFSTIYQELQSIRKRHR
Tyrosine-protein kinase Fgr (Homo sapiens), sequence (P09769 2-529 limits assumed): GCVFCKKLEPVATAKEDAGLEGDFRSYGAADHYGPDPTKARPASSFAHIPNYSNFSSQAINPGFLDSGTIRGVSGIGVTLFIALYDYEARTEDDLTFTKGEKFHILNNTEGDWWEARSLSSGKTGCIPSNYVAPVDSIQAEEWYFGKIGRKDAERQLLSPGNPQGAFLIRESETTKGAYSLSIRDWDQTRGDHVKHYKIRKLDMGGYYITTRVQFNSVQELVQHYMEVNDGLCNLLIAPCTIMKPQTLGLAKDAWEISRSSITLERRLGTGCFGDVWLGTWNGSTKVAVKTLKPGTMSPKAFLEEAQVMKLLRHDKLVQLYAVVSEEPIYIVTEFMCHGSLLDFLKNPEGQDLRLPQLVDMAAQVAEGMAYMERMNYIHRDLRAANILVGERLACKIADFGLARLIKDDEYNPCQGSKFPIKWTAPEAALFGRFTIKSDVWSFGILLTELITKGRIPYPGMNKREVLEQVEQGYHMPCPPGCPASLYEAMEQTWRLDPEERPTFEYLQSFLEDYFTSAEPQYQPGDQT
Tyrosine-protein kinase Fer (Homo sapiens), sequence (P16591 whole entry, looked up): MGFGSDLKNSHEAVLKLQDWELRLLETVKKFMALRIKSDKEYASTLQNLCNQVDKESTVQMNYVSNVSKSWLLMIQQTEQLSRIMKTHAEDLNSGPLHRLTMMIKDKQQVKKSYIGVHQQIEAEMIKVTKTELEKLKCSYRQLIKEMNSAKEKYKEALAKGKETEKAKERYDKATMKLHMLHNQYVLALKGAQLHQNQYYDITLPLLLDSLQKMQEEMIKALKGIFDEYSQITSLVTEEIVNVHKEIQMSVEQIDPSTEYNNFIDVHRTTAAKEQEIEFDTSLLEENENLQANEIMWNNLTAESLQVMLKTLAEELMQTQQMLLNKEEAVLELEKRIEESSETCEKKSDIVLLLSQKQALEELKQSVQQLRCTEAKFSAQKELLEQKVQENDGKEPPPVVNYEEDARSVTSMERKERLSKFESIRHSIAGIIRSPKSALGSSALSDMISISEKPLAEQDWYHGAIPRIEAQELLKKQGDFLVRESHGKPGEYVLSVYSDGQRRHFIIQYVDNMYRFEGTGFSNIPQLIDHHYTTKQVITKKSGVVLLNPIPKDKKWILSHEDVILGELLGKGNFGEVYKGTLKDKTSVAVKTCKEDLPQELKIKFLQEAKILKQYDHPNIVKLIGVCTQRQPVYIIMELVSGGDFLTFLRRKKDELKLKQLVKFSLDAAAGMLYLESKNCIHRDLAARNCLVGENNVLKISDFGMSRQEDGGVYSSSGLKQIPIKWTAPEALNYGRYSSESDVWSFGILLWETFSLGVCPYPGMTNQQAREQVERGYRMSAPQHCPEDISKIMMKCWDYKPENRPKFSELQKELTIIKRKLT
Non-receptor tyrosine-protein kinase TYK2 (Homo sapiens), sequence (P29597 whole entry): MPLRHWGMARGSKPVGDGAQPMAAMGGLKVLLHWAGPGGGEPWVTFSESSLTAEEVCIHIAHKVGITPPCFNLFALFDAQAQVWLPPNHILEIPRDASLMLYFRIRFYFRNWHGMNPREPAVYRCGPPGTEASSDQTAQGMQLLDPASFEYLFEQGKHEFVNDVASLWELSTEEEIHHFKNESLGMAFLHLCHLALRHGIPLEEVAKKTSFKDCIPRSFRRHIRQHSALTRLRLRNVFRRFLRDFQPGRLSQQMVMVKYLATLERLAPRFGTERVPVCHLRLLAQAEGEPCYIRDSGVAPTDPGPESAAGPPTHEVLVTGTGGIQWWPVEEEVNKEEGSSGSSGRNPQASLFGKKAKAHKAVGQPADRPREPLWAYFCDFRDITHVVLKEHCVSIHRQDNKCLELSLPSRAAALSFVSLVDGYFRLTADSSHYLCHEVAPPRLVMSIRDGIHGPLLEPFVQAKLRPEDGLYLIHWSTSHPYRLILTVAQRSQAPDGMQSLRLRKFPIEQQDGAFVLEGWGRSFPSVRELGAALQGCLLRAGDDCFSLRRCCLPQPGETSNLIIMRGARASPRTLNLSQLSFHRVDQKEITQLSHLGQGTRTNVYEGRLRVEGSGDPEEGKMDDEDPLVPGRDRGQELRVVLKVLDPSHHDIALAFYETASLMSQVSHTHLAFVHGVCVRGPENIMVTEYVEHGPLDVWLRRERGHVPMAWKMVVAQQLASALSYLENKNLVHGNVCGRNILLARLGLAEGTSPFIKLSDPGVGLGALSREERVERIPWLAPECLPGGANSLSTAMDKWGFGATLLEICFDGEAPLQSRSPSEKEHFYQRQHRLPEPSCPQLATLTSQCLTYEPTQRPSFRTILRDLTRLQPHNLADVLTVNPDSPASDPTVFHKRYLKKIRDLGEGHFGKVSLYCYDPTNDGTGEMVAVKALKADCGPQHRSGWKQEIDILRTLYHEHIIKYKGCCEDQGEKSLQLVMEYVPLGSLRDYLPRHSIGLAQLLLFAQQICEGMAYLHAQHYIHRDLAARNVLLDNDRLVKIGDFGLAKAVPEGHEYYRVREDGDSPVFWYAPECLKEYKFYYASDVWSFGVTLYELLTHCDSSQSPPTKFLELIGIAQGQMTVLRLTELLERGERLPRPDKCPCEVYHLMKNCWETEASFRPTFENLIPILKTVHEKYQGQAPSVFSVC
Fibroblast growth factor receptor 3 (Homo sapiens), sequence (P22607 23-806 limits assumed): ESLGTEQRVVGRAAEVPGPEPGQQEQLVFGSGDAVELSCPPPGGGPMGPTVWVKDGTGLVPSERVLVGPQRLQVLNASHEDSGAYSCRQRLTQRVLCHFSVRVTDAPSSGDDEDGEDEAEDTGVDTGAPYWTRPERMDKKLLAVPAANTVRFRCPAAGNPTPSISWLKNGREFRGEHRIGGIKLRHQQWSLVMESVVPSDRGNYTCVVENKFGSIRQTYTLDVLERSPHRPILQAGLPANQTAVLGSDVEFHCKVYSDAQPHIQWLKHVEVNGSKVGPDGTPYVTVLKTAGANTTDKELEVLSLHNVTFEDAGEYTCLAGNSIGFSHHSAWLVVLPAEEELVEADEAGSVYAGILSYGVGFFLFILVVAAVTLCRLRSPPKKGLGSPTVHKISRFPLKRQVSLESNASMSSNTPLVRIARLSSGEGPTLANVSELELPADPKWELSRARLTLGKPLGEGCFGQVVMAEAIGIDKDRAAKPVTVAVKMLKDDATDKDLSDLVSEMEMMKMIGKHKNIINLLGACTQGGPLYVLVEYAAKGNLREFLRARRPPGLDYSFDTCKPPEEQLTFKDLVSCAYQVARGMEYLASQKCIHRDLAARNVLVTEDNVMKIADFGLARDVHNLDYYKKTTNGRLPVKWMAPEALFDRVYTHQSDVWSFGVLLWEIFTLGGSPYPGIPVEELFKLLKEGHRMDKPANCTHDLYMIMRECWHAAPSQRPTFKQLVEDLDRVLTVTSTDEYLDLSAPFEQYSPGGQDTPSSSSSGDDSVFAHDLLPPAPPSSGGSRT

With `Nc1ccc(C#Cc2cncnc2Nc2ccc(OCc3cccc(F)c3)c(Cl)c2)cc1`, the inhibition worked out at 1.48% in experiment [1]; 2.44% in [2]; 2.24% in experiment [3]; 2.53% in experiment [4]; 4.37% in experiment [5]; 3.89% in experiment [6]. In addition, the inhibition in [7] was 4.27%; in [8], 3.12%; in experiment [9] it was 4.49%; in [10], 2.37%; in [11], 1.61%; in experiment [12], 3.78%. In addition, the inhibition in [13] amounted to 4.78%; in experiment [14] it was 0.39%; in experiment [15], 1.35%; in [16], 0.49%; in experiment [17], 2.64%; in experiment [18] it was 1.46%. The inhibition in experiment [19] is -2.76%; in experiment [20], 2.47%.
As to `Cc1ccc(O)cc1Nc1ccnc2ccc(S(C)(=O)=O)cc12`, the inhibition in [1] came out at 18.5%; in experiment [2], 8.11%; in [3], 39.4%; in experiment [4], 7.68%; in experiment [5] it was 8.34%; in experiment [6], 5.74%. Moreover, the inhibition in [7] was 14.5%; in experiment [8], 6.01%; in experiment [9], 11%; in experiment [10] it was -0.45%; in experiment [11], 9.15%; in [12], 76.2%. Also, the inhibition in experiment [13] is 81.8%; in experiment [14], 22.2%; in experiment [15], 72.6%; in [16], 2.73%; in experiment [17], 4.94%; in experiment [18], -0.25%. Also, the inhibition in [19] worked out at 9.66%; in experiment [20] it was 4.42%.
As for `CN(C)C(=O)O[C@H]1CN[C@H](C#Cc2cc3ncnc(Nc4ccc(OCc5cccc(F)c5)c(Cl)c4)c3s2)C1`, the inhibition in [1] is -0.03%; in [2] it was 2.17%; in [3] it was 3.06%; in [4], 2.33%; in experiment [5], 5.24%; in experiment [6] it was 2.11%. For the same compound, the inhibition amounted to 7.78% in [7]; 5.3% in experiment [8]; 5.64% in [9]; 0.8% in [10]; 1.39% in experiment [11]; 1.56% in experiment [12]. Also, the inhibition in experiment [13] is 4.75%; in [14] it was 1.8%; in [15], 2.23%; in experiment [16], -0.55%; in experiment [17], 0.66%; in experiment [18], 3.22%. Besides, the inhibition was -2.89% in experiment [19] and 2.23% in [20].
Turning to `COc1cccc(-n2ncc3c(N/N=C/c4ccc(S(C)(=O)=O)cc4)ncnc32)c1`, the inhibition is 2.49% in experiment [1]; 0.5% in experiment [2]; 0.07% in [3]; 3.99% in [4]; 0.92% in [5]; -2.62% in experiment [6]. Further, the inhibition was 4.85% in experiment [7]; 1.85% in experiment [8]; 4.08% in experiment [9]; -2.71% in experiment [10]; -1.16% in experiment [11]; 28.5% in experiment [12]. In addition, the inhibition turned out to be 64% in [13]; 5.44% in experiment [14]; 18.8% in experiment [15]; 8.26% in [16]; 27.9% in [17]; 18.6% in [18]. Further, the values for the inhibition in experiment [19] and in [20] were 1.37% and 10.6%, respectively.
As for `c1ccc(Nc2ncc(-c3ccccc3)o2)cc1`, the inhibition is 0.57% in [1]; 3.92% in [2]; 4.9% in [3]; -1.19% in [4]; 8.3% in experiment [5]; 6.37% in experiment [6]. For the same compound, the inhibition came out at 10.5% in [7]; 7.27% in experiment [8]; 6.62% in [9]; 2.33% in experiment [10]; 0.73% in [11]; 5.98% in [12]. Besides, the inhibition in experiment [13] came to 15%; in [14], 1.21%; in [15], 11.7%; in experiment [16] it was 33.1%; in experiment [17], 78.8%; in experiment [18], 5.03%. The inhibition in experiment [19] was -4.84%; in experiment [20], 4.31%.
Turning to `O=C1Nc2ccccc2/C1=C/Nc1ccc2[nH]c(=O)[nH]c2c1`, the inhibition in experiment [1] was determined as 12.1%; in [2], 4.03%; in experiment [3] it was 5.17%; in [4], 7.8%; in [5] it was 16.5%; in experiment [6], 9.08%. Also, the inhibition is 35% in [7]; 10% in experiment [8]; 33% in [9]; 1.89% in experiment [10]; 11.4% in [11]; 11.3% in [12]. Also, the inhibition turned out to be 26.5% in experiment [13]; 11% in [14]; 30.1% in experiment [15]; 26.6% in experiment [16]; 74% in experiment [17]; 17.5% in experiment [18]. Besides, the inhibition in [19] was determined as 18.7%; in [20], 5.57%.

The values above are taken from ChEMBL document CHEMBL1961873, “Compounds: GSK PKIS; Assays: Nanosyn kinase panel” (2012).
